Measured values as given in PubChem BioAssay (NCATS).
Records with an inconclusive call do not appear. A number with no mark means an inactive call. Calls of active or inactive are those of the source. The call rests on the fitted dose curve; in most records, active means well fitted cell-killing curve with a large enough effect; inconclusive means small, poorly fitted or top-dose-only effect, or effect the other way; inactive means no such curve, though single readings can be large or run the other way.

experiment: Quantitative High-Throughput drug screen in 47 multiple myeloma cell lines against the NCATS MIPE library collection: MM1R_ATCC cell viability assay (AID 1918981); conditions: MM1R multiple myeloma cells, CellTiter-Glo viability, 48 h; series mostly up to 45.8 µM; viability (% of control): at the top concentration; further: nearly all actives have a fitted effect of over 35% in size
Excerpt: PI: Beverly A. Mock Ph.D.
Laboratory of Cancer Biology and Genetics,
Center for Cancer Research, National Cancer Institute,
National Institute of Health, Bethesda, Maryland
Drug resistance and disease progression are common in multiple myeloma (MM) patients, underscoring the need for new therapeutic combinations. […] We hypothesized that effective combinations would reduce MYC expression and enhance p16 activity. […] These preclinical data identify potentially useful drug combinations for evaluation in drug-resistant MM and reveal potential mechanisms of combined drug sensitivity.
Described herein is the primary MIPE qHTS used to cherrypick compounds. Validated compounds were then further tested for potential synergistic activiy.
[1] Peat TJ, Gaikwad SM, Dubois W, Gyabaah-Kessie N, Zhang S, Gorjifard S, Phyo Z, Andres M, Hughitt VK, Simpson RM, Miller MA, Girvin AT, Taylor A, Williams D, D'Antonio N, Zhang Y, Rajagopalan A, Flietner E, Wilson K, Zhang X, Shinn P, Klumpp-Thomas C, McKnight C, Itkin Z, Chen L, Kazandijian D, Zhang J, Michalowski AM, Simmons JK, Keats J, Thomas CJ, Mock BA. Drug combinations identified by high-throughput screening promote cell cycle transition and upregulate Smad pathways in myeloma. Cancer Lett. 2023 Aug 1;568:216284. doi: 10.1016/j.canlet.2023.216284. Epub 2023 Jun 24. PMID: 37356470; PMCID: PMC10408729.
SEQUENCE No. (e.g., 1, 2, 3, etc.); […] (e.g., Cells, Incubation, Reagent, etc.); VALUE and DESCRIPTION.
1; Cells; 5 uL; white, solid bottom 1536-well Greiner assay plate.
2; Compounds; 23 nL; Kalypsis pin tool (Wako USA) equipped with a 1536-well pin head to transfer to the assay plates.
3; Incubation; 48 hours; 37C incubation.
4; Reagent;5uL; CellTiter Glo (Promega).
5; Detector; 425V; Luminescence; Viewlux PerkinElmer.
NOTES (numbers refer to Sequence numbers above)
1. The cell-based screening methods employed in this study were like those previously published. Briefly, the corresponding myeloma cell lines were screened in 1,536-well plates with 500 cells, 5-uL per well for inhibition of cell viability (assessed by measuring ATP levels with CellTiterGlo).
2. NCATS MIPE 4.0 library of approved and investigational drugs were added using the Kalypsis pin tool. Wells treated with DMSO only for 100% viability and media only for 0% viability were used as controls.
3. The assay plates were covered and incubated for 48 hours in a 37C, 5% CO2 incubator with controlled humidity.
4. After 48 hours, CellTilter-GloTM luminescent substrate mix (Promega) reagent was added to the assay plate and plates we incubated for 5 min at room temperature.
5. Signal was measured as median relative luminescence units on a ViewLux (PerkinElmer) multiplate reader.
[1] Heske CM, Davis MI, Baumgart JT, Wilson K, Gormally MV, Chen L, Zhang X, Ceribelli M, Duveau DY, Guha R, Ferrer M, Arnaldez FI, Ji J, Tran HL, Zhang Y, Mendoza A, Helman LJ, Thomas CJ. Matrix Screen Identifies Synergistic Combination of PARP Inhibitors and Nicotinamide Phosphoribosyltransferase (NAMPT) Inhibitors in Ewing Sarcoma. Clin Cancer Res. 2017 Dec 1;23(23):7301-7311. doi: 10.1158/1078-0432.CCR-17-1121. Epub 2017 Sep 12. PMID: 28899971; PMCID: PMC6636827.
Potency means the concentration at half of the fitted maximal effect.

Row | SMILES | viability (% of control) | Potency
1 | CC(C)NCC(O)COc1ccc(CCOCC2CC2)cc1 (stereo not given) | 115% | –
2 | Cc1ccc(C(=O)Nc2ccc(S(=O)(=O)O)c3cc(S(=O)(=O)O)cc(S(=O)(=O)O)c23)cc1NC(=O)c1cccc(NC(=O)Nc2cccc(C(=O)Nc3cc(C(=O)Nc4ccc(S(=O)(=O)O)c5cc(S(=O)(=O)O)cc(S(=O)(=O)O)c45)ccc3C)c2)c1 | 103% | –
3 | NC(CO)C(=O)NNCc1ccc(O)c(O)c1O (stereo not given) | – | 11.8 µM (active)
4 | CN(C)C(=N)N=C(N)N | 121% | –
5 | CC(CCc1ccc(O)cc1)NCCc1ccc(O)c(O)c1 (stereo not given) | – | 18.7 µM (active)
6 | O=C(CCCN1CCC(O)(c2ccc(Cl)cc2)CC1)c1ccc(F)cc1 | 96.8% | –
7 | Cc1ccc(-c2cc(C(F)(F)F)nn2-c2ccc(S(N)(=O)=O)cc2)cc1 | – | 8.33 µM (active)
8 | CCOC(=O)c1ncn2c1CN(C)C(=O)c1cc(F)ccc1-2 | – | 18.7 µM (active)
9 | CC(=O)OCC(CCn1cnc2cnc(N)nc21)COC(C)=O | 125% | –
10 | CN1CCN(CCCN2c3ccccc3Sc3ccc(Cl)cc32)CC1 | – | 26.4 µM (active)
11 | NCCCCCC(=O)O | 114% | –
12 | CN(C)CCCN1c2ccccc2CCc2ccc(Cl)cc21 | – | 1.48 µM (active)
13 | O=C(C1CCCCC1)N1CC(=O)N2CCc3ccccc3C2C1 (stereo not given) | 133% | –
14 | Nc1nc2c(ncn2COC(CO)CO)c(=O)[nH]1 | – | 20.9 µM (active)
15 | CCC1(C)CC(=O)NC1=O (stereo not given) | 124% | –
16 | CC(C)Cc1ccc(C(C)C(=O)O)cc1 (stereo not given) | 122% [at 23.2 µM] | –
17 | CC[C@@]1(O)C(=O)OCc2c1cc1n(c2=O)Cc2cc3c(CN(C)C)c(O)ccc3nc2-1 | – | 0.166 µM (active)
18 | CN(C)C(=O)C(CCN1CCC(O)(c2ccc(Cl)cc2)CC1)(c1ccccc1)c1ccccc1 | – | 20.9 µM (active)
19 | CNCCCC12CCC(c3ccccc31)c1ccccc12 | – | 29.6 µM (active)
20 | CCC1(c2ccccc2)C(=O)NCNC1=O | 117% | –

Row | SMILES | viability (% of control) | Potency
21 | CN(Cc1cnc2nc(N)nc(N)c2n1)c1ccc(C(=O)N[C@@H](CCC(=O)O)C(=O)O)cc1 | – | 0.935 µM (active)
22 | CN1CCC(=C2c3ccccc3C=Cc3ccccc32)CC1 | – | 23.5 µM (active)
23 | CC(C)(Oc1ccc(C2CC2(Cl)Cl)cc1)C(=O)O (stereo not given) | – | 48.1 µM (active)
24 | O=c1[nH]cc(F)c(=O)[nH]1 | – | 10.5 µM (active)
25 | CS(=O)(=O)CCNCc1ccc(-c2ccc3ncnc(Nc4ccc(OCc5cccc(F)c5)c(Cl)c4)c3c2)o1 | – | 18.7 µM (active)
26 | NCCS(=O)(=O)O | 109% | –
27 | CS(=O)(=O)Nc1ccc([N+](=O)[O-])cc1Oc1ccccc1 | – | 20.9 µM (active)
28 | CCCCc1oc2ccccc2c1C(=O)c1cc(I)c(OCCN(CC)CC)c(I)c1 | – | 18.7 µM (active)
29 | COC(=O)Nc1nc2ccc(C(=O)c3cccs3)cc2[nH]1 | – | 0.0418 µM (active)
30 | Cc1ccccc1N1C(=O)c2cc(S(N)(=O)=O)c(Cl)cc2NC1C (stereo not given) | 112% | –
31 | CC(C(=O)O)c1cccc(C(=O)c2ccccc2)c1 (stereo not given) | – | 23.5 µM (active)
32 | COc1ccc(C2CNC(=O)C2)cc1OC1CCCC1 (stereo not given) | 148% | –
33 | O=C1N(c2ccccc2)c2ccccc2C1(Cc1ccncc1)Cc1ccncc1 | – | 26.4 µM (active)
34 | COc1cc2nc(N3CCN(C(=O)C4COc5ccccc5O4)CC3)nc(N)c2cc1OC (stereo not given) | – | 20.9 µM (active)
35 | Cn1ccc2cc3c(cc21)CCN3C(=O)Nc1cccnc1 | 116% | –
36 | Cn1c(=O)c2c(ncn2C)n(C)c1=O | 91.6% | –
37 | COc1ccccc1OCCNCC(O)COc1cccc2[nH]c3ccccc3c12 (stereo not given) | – | 26.4 µM (active)
38 | CC[N+](CC)(CC)CCOc1cccc(OCC[N+](CC)(CC)CC)c1OCC[N+](CC)(CC)CC | 99.1% | –
39 | CC1(C)O[C@H]2CC(=O)OC[C@]23[C@H]2CC[C@@]4(C)[C@H](c5ccoc5)OC(=O)[C@H]5O[C@]54[C@]2(C)C(=O)C[C@@H]13 | 128% | –
40 | Cn1cnc2c1c(=O)[nH]c(=O)n2C | – | 18.7 µM (active)
